Experiment [1] in a line: qHTS assay to identify small molecule agonists of the constitutive androstane receptor (CAR) signaling pathway - cell viability counter screen (AID 1224836). Also: nearly all actives have a fitted effect of over 45% in size. Also: potency is read from the fitted curve at half-maximal effect. In a few lines:
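Counter screen multiplexed with the CAR reporter readout: HepG2 cells co-transfected with hCAR and the CYP2B6-2.2kb construct receive a 15-concentration compound series and 0.75 uM PK11195 (final), then CellTiter-Fluor fluorescence is read after 23 h.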
Background: qHTS replaces the single test concentration by a dilution series.

The nature of experiment [2]: qHTS assay to identify small molecule antagonists of the constitutive androstane receptor (CAR) signaling pathway - cell viability counter screen (AID 1224837). Also: nearly all actives have a fitted effect of over 45% in size. Also: potency is read from the fitted curve at half-maximal effect. The essentials:
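To flag cytotoxic false antagonists, HepG2 hCAR/CYP2B6-2.2kb cells were treated 23 hr with 15-concentration compound series and 50 nM CITCO at 37 C/5% CO2; CellTiter-Fluor fluorescence was the measured end point.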

Experiment [3] deals with Nuclear receptor subfamily 1 group I member 3 (Homo sapiens) (UniProt Q14994). Nature of the experiment: qHTS assay to identify small molecule antagonists of the constitutive androstane receptor (CAR) signaling pathway (AID 1224838).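 Also: HepG2 cells stably expressing hCAR with CYP2B6 luciferase reporter stimulated by CITCO; nearly all actives have a fitted effect of over 40% in size.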 Also: potency is read from the fitted curve at half-maximal effect. The essentials: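 Human hepatoma HepG2 cells expressing hCAR and a CYP2B6 promoter (2.2 kb) luciferase construct; compound titration (15 points) with 50 nM CITCO final, 24 h at 37 C/5% CO2; luminescence via ONE-Glo after 30 min at room temperature.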
Nuclear receptor subfamily 1 group I member 3 (Homo sapiens), sequence (Q14994 whole entry, looked up): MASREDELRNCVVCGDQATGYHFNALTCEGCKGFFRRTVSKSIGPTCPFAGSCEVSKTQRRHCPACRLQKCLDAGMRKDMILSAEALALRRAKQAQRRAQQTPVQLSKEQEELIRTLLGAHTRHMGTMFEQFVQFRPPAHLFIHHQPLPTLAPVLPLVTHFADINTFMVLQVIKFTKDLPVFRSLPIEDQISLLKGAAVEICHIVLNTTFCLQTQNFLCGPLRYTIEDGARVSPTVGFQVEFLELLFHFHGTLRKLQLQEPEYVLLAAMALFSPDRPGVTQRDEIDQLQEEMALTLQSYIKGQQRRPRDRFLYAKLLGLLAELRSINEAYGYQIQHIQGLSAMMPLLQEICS

For experiment [4] the target is unchanged. In words: qHTS assay to identify small molecule agonists of the constitutive androstane receptor (CAR) signaling pathway (AID 1224839). Also: nearly all actives have a fitted effect of over 15% in size. Also: potency is read from the fitted curve at half-maximal effect. The essentials: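 A 15-concentration quantitative screen uses HepG2 cells co-transfected stably with human CAR and CYP2B6-2.2kb reporter. Treatment lasts 24 h with 0.75 uM PK11195 final present; ONE-Glo luminescence is the signal.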

Experiment [5] can be described thus: qHTS assay to identify small molecule antagonists of the estrogen related receptor signaling pathway with the pleiotropic PPARgamma coactivator (PGC) from Tox21 10K library - cell viability counter screen (AID 1224840; active = well fitted cell-killing curve with a large enough effect in the repeat runs, not every such curve was filed as active; also: nearly all actives have a fitted effect of over 40% in size; also: potency is read from the fitted curve at half-maximal effect). In a few lines: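 Seeded PGC/ERR cells (2,000/well, 6 h, 37 C/5% CO2) get compound by pin tool; 17.5 h incubation at 37 C; CellTiter-Fluor added, 30 min, fluorescence measured.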

Experiment [6] in a line: qHTS assay to identify small molecule agonists of the estrogen related receptor signaling pathway with the pleiotropic PPARgamma coactivator (PGC) from Tox21 10K library (AID 1224842). Also: nearly all actives have a fitted effect of over 15% in size. The essentials: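 PGC/ERR reporter cells (NTP line) were seeded 2,000 per well, rested 6 h at 37 C/5% CO2, then pin-dosed with compounds in DMSO for 18 h at 37 C; luciferase read by One-Glo luminescence after 30 min at room temperature.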

Experiment [7] deals with Thyrotropin receptor (Homo sapiens) (UniProt P16473). Nature of the experiment: qHTS assay to identify small molecule agonists of the thyroid stimulating hormone receptor (TSHR) signaling pathway (AID 1224843; calls by dose curve; also: nearly all actives have a fitted effect of over 45% in size). In a few lines: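 Using 15 concentrations per compound in triplicate, cAMP production was monitored in TSHR-HEK293 cells after 30 min compound incubation at RT; HTRF reagents followed, with fluorescence intensity recorded after 1 h.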
Thyrotropin receptor (Homo sapiens), sequence (P16473 whole entry, looked up): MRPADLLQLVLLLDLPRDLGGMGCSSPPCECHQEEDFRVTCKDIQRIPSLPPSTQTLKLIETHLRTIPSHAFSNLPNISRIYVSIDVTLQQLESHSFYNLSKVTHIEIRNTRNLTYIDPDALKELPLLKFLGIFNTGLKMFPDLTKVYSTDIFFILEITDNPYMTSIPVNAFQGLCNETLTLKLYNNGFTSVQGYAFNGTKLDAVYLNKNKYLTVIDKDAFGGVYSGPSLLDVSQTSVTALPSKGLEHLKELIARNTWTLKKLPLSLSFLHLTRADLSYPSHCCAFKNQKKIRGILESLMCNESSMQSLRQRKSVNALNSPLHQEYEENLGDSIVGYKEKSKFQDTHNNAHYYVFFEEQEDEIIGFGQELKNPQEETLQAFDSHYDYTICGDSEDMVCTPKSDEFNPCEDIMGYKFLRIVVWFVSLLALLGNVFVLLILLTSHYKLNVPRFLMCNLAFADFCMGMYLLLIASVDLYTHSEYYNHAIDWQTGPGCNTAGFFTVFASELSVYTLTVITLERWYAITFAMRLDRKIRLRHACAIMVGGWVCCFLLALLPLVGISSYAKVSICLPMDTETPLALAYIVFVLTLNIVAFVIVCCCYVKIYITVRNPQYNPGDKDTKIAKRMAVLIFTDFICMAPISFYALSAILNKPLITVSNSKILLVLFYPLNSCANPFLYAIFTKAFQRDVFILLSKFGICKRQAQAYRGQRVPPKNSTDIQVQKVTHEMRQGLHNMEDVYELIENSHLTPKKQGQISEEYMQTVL

A short description of experiment [8]: qHTS assay to identify small molecule agonists of the hypoxia (HIF-1) signaling pathway - cell viability counter screen (AID 1224844; calls by dose curve; also: nearly all actives have a fitted effect of over 50% in size; also: potency is read from the fitted curve at half-maximal effect). The essentials:
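HRE-bla ME-180; 0.5% dFBS; cpd 17 h, 37C, 5% CO2; CellTiter-Glo lum., 30 min RT, post-FRET read, same wells.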

The nature of experiment [9]: qHTS assay to identify small molecule agonists of the hypoxia (HIF-1) signaling pathway (AID 1224846; active = well fitted activation curve with a large enough effect in the signal ratio in the repeat runs, not every such curve was filed as active; the % refers to the signal ratio). The essentials:
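Reporter induction in HRE-bla ME-180 cells is taken as agonism: cells sit 5 hrs after plating, receive compounds or DMSO only, incubate 17 hrs at 37C under 5% CO2, and are loaded with CCF4-AM for beta-lactamase FRET measurement.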

The nature of experiment [10]: qHTS assay to identify small molecule agonists of H2AX - cell viability counter screen (AID 1224847; calls by dose curve; also: nearly all actives have a fitted effect of over 30% in size; also: potency is read from the fitted curve at half-maximal effect). The essentials: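 We seed wild-type CHO-K1 cells overnight, treat them for 3 hr at 37C with compounds in 15-concentration series, and quantify remaining viability by CellTiter-Glo luminescence.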
The nature of experiment [11]: qHTS assay to identify small molecule antagonists of the estrogen related receptor (ERR) signaling pathway from Tox21 library (AID 1224848). Also: nearly all actives have a fitted effect of over 50% in size. Also: potency is read from the fitted curve at half-maximal effect. The essentials:
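Tox21 10K compounds in DMSO tested for ERR pathway antagonism in NTP's ERR cell line; 18 h, 37 C exposure; ONE-Glo luminescence.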

Experiment [12] can be described thus: qHTS assay to identify small molecule agonists of the estrogen related receptor (ERR) signaling pathway from Tox21 library (AID 1224849; calls by dose curve; also: nearly all actives have a fitted effect of over 15% in size). As to conditions: ERR reporter cell line, ONE-Glo luciferase, 18 h; at 92.4 µM (top of the series) unless noted. The essentials: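 Tox21 compounds tested for ERR agonism in an NTP reporter cell line: 18 h treatment at 37 C, then ONE-Glo luminescence.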

Experiment [13] in a line: qHTS RealTime-Glo MT Cell Viability Assay in HepG2 cells - 24 hour (AID 1224867). Also: nearly all actives have a fitted effect of over 50% in size. Also: potency is read from the fitted curve at half-maximal effect. In a few lines:
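HepG2 cells were seeded at 600 cells/well together with NanoLuc luciferase and a cell-permeant prosubstrate, preincubated 5 h at 37 C/5% CO2, then pin-dosed with compounds in DMSO. Nonlytic luminescence from viable cells was read at each time point.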

A short description of experiment [14]: qHTS RealTime-Glo MT Cell Viability Assay in HEK293 cells - 32 hour (AID 1224868). Also: nearly all actives have a fitted effect of over 50% in size. Also: potency is read from the fitted curve at half-maximal effect. In a few lines:
(§1)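 HEK293 cells were seeded at 600 cells/well together with NanoLuc luciferase and cell-permeant prosubstrate, preincubated 5 h at 37 C/5% CO2, then given compound in DMSO by pintool. Luminescence from viable-cell prosubstrate reduction was read repeatedly over 40 h.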

Experiment [15] is described as follows: A CellTox Green Cytotoxicity Assay to monitor cytotoxicity in HEK293 cells - 0 hour (AID 1224869). Also: nearly all actives have a fitted effect of over 50% in size. Also: potency is read from the fitted curve at half-maximal effect. The essentials: (§2)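 Tox21 screen in HEK293: membrane-impermeant cyanine dye fluoresces on binding dead-cell DNA; compound pinned 5 h post-seeding, plates held at 37 C, signal read repeatedly through 40 h.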
Experiment [16] is described as follows: qHTS RealTime-Glo MT Cell Viability Assay in HepG2 cells - 40 hour (AID 1224870). Also: nearly all actives have a fitted effect of over 50% in size. Also: potency is read from the fitted curve at half-maximal effect. The essentials:
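HepG2 cells mixed with RealTime-Glo MT reagents (NanoLuc plus cell-permeant prosubstrate) were seeded at 600 cells/well, incubated 5 h at 37 C/5% CO2, then pinned with compounds in DMSO; nonlytic luminescence tracked viability during 40 h treatment.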

Experiment [17] can be described thus: A CellTox Green Cytotoxicity Assay to monitor cytotoxicity in HEK293 cells - 40 hour (AID 1224871). Also: nearly all actives have a fitted effect of over 45% in size. Also: potency is read from the fitted curve at half-maximal effect. In a few lines: as §2
Experiment [18] is described as follows: qHTS RealTime-Glo MT Cell Viability Assay in HEK293 cells - 16 hour (AID 1224872). Also: nearly all actives have a fitted effect of over 50% in size. Also: potency is read from the fitted curve at half-maximal effect. In a few lines: as §1
The nature of experiment [19]: qHTS assay to identify small molecule agonists of H2AX (AID 1224845; active = well fitted activation curve with a large enough effect in the signal ratio in the repeat runs, not every such curve was filed as active; the % refers to the signal ratio). The essentials: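 Wild-type CHO-K1 cells plated overnight, then exposed 3 hr at 37C to compounds at 15 concentrations (0.76% DMSO). Lysed, then HTRF anti-pH2AX(S139)-cryptate/anti-H2AX-d2 detection after 24 hr at room temperature; emissions 665 and 620 nm.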
The nature of experiment [20]: qHTS assay to identify small molecule antagonists of the estrogen related receptor signaling pathway with the pleiotropic PPARgamma coactivator (PGC) from Tox21 10K library (AID 1224841; call rule not given here). In a few lines:
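Test chemicals dissolved in DMSO were applied to pre-incubated (6 h) PGC/ERR cells at 2,000 cells/well for an 18 h, 37 C treatment; reporter luminescence was then read using One-Glo.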

Eight molecules from PubChem BioAssay (Tox21) can be followed below.

Each structure is given as a SMILES string. Unmarked numbers belong to inactive results. Inconclusive results are not listed. Active and inactive are the calls of the source. Unless noted, calls follow the shape of the dose curve; as a rule, active = well fitted curve in the direction sought with a large enough effect in the repeat runs; inconclusive = weak or mixed curves; inactive = no such curve, though single readings can be large; an effect the other way counts as inactive or inconclusive.
% is scaled to controls: 0 for no effect and ±100 for the full control effect.

Regarding `CO[Si](CCCNCCNCCN)(OC)OC`, the Potency entry in experiment [1], in experiment [2], in [3], in [4], in [5] and in experiment [6] was “inactive” throughout. The Potency result in [7], in experiment [8], in experiment [10], in experiment [11], in experiment [13] and in experiment [14] was “inactive” each time. Besides, the Potency entry in experiment [15], in experiment [16], in experiment [17] and in [18] was “inactive” throughout. Also, the outcome in [9] was inactive. Further, the activity change, positive = activation in [12] was 2.38%.

Regarding `CCCCCCCC(OC)OC`, the Potency result in experiment [1], in experiment [2], in [3], in experiment [4], in experiment [5] and in experiment [7] was “inactive” each time. For the same molecule, the Potency result in [8], in [19], in experiment [10], in experiment [13], in experiment [14] and in experiment [15] was “inactive” throughout. Also, the Potency entry in experiment [17] and in experiment [18] was “inactive” throughout. Besides, the outcome in experiment [9] was inactive.

With `COc1cccc(OC)c1O`, the Potency entry in experiment [1], in experiment [2], in experiment [3], in experiment [4], in [5] and in experiment [7] was “inactive” throughout. The Potency result in experiment [8], in [19], in experiment [10], in experiment [14], in [15] and in experiment [16] was “inactive” throughout. Besides, the Potency entry in experiment [17] and in experiment [18] was “inactive” throughout. Moreover, the molecule was called inactive in [9].

Turning to `CCCCCCCCCCCCCC[n+]1ccccc1`, the Potency in experiment [1] was 7.7 µM (active); in experiment [2], 9.69 µM (active); in experiment [3] it was 48.6 µM (active); in [5] it was 54.5 µM (active); in experiment [8], 49 µM (active); in experiment [10], 56.6 µM (active). Further, the Potency in experiment [11] was 1.37 µM (active); in experiment [13], 19.5 µM (active); in experiment [14], 4.9 µM (active); in [16], 9.77 µM (active); in experiment [17], 38.9 µM (active); in experiment [18], 27.5 µM (active). Further, the Potency entry in [4], in experiment [6] and in experiment [15] was “inactive” in each case. Also, in experiment [12], the activity change, positive = activation is -77.5%.

In the case of `CCCCCCS`, the Potency result in experiment [1], in [2], in experiment [3], in experiment [4], in experiment [5] and in experiment [7] was “inactive” throughout. In addition, the Potency result in experiment [8], in experiment [19], in experiment [10], in [13], in experiment [14] and in experiment [15] was “inactive” in each case. The Potency result in experiment [16], in experiment [17] and in [18] was “inactive” each time. The result in [9] was inactive.

Consider `C[Si](C)O[Si](C)C`, for which the Potency result in experiment [1], in experiment [2], in experiment [3], in [4], in [5] and in [7] was “inactive” throughout. For the same molecule, the Potency entry in [8], in [19], in experiment [10], in [13], in experiment [14] and in experiment [15] was “inactive” in each case. Moreover, the Potency entry in experiment [16], in experiment [17] and in [18] was “inactive” in each case. Further, the call in experiment [9] was inactive.

Regarding `CCCCCCOc1cc(C)c(O)c(C)c1C`, the Potency entry in experiment [1], in [2], in experiment [3], in experiment [20], in experiment [6] and in [15] was “inactive” each time. Also, the Potency was 49.2 µM (active) in experiment [4]; 55.1 µM (active) in experiment [5]; 102 µM (active) in experiment [10]; 61.9 µM (active) in experiment [11]; 15.7 µM (active) in experiment [14]; 14 µM (active) in [18]. Moreover, the activity change, positive = activation in experiment [12] is -42.5%.

For the molecule `COC(=O)[C@]1(C)CCC[C@@]2(C)[C@H]1CC=C1C=C(C(C)C)CC[C@@H]12`, the Potency entry in experiment [1], in experiment [2], in [3], in [4], in experiment [5] and in experiment [20] was “inactive” each time. Further, the Potency result in [6], in experiment [7], in experiment [13], in experiment [14] and in experiment [18] was “inactive” each time. Moreover, the activity change, positive = activation in experiment [12] was -22.1%. The Potency was 24.5 µM (active) in [15] and 38.9 µM (active) in experiment [17].
